High-throughput results: PubChem, The Scripps Research Institute Molecular Screening Center
M1 PAM = positive allosteric modulators of human M1 muscarinic receptor; P11229; CHO-K1 hM1, Fluo-8 calcium fluorescence, ACh EC20; 0% = ACh EC20, 100% = maximal ACh; activation, % at 3 µM; hit rate 0.088% among 360,000; in the data active = activation above about 19%, passing the limit was not always enough
Target sequence (P11229 whole entry, looked up): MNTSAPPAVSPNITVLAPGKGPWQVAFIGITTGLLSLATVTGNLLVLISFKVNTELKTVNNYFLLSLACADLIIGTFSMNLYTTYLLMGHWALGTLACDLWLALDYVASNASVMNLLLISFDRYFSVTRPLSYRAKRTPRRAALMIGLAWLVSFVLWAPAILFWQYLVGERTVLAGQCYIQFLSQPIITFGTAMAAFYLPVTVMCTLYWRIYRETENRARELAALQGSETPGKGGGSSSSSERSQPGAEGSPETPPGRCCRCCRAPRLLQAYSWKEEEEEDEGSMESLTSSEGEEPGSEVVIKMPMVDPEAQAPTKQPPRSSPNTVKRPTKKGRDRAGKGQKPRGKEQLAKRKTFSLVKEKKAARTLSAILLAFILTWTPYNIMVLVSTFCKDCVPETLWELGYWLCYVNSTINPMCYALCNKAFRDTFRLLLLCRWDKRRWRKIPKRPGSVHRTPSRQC
M1 antag = human CHRM1 antagonism; P11229; CHO-K1 hM1, Fluo-8 calcium fluorescence, ACh EC80 antagonist; inhibition, % at 3 µM; hit rate 1.3% among 360,000; AID 588852;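 active = percent inhibition above its own plate's cutoff, namely the mean of that plate's compound wells plus 3 SD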;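 note: peak over basal fluorescence ratio during 140 s after agonist addition; 0% = ACh EC80 plus DMSO and 100% = DMSO alone without agonist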
CHRM4 agonist = CHRM4 agonism in calcium assay | activation, % at 3 µM | P08173 | hit rate 0.14% among 360,000 | CHO-K1 hM4/Gqi5, Fluo-8 calcium fluorescence; vehicle 0%, full acetylcholine response 100%;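 active = activation above the run mean over all test wells plus 3 SD, cut at about 32% in these data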;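 note: peak over basal fluorescence ratio per well then scaled between controls; 0% = DMSO wells and 100% = acetylcholine at EC100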
CHRM4 antagonist = antagonists of human muscarinic M4 receptor (CHRM4); AID 624125; inhibition, % at 3 µM; P08173; hit rate 0.73% among 360,000; CHO-hM4 cells, ACh EC80, Fluo-8 calcium fluorescence;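 active = inhibition above its plate's cutoff, the mean inhibition of sample wells plus 3 SD, cut at about 27% in these data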;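 note: 0% = acetylcholine EC80 with DMSO and 100% = DMSO without agonist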
M4 PAM = CHRM4 positive allosteric modulation | P08173 | CHO-K1 hM4/Gqi5, Fluo-8 calcium fluorescence, ACh EC20; 0% = ACh EC20, 100% = maximal ACh | activation, % at 3 µM | hit rate 0.4% among 360,000 | AID 624126;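 active = activation above its plate's cutoff, the mean activation of sample wells plus 3 SD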
CHRM1 agonist = agonists of human M1 muscarinic receptor | P11229 | CHO-K1 hM1, Fluo-8 calcium fluorescence, agonist mode; 0% DMSO, 100% acetylcholine EC100 | activation, % at 3 µM | hit rate 0.33% among 360,000;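 active = activation above the run's mean compound activation plus 3 SD, cut at about 16% in these data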;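 note: peak over basal fluorescence ratio within a 140 s kinetic read after compound addition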
* = called active by the depositor; . = no result shown. This is a sample that favours compounds with a hit; in the whole collection about 2.2% have one here.

SMILES	M1 PAM	M1 antag	CHRM4 agonist	CHRM4 antagonist	M4 PAM	CHRM1 agonist
O=C(O)CCN1C(=O)C(=C2CCCCCC2)SC1=S	6	-7	0	3	2	-3
CC(C)[C@@H]1CC2=C(C(=O)OC(C)(C)O2)[C@H](CCc2ccccc2)O1	.	.	-2	-15	8	.
Oc1ccccc1Oc1ncc(Br)c(N2CCOCC2)n1	-23	84*	1	40*	-18	-6
COc1ccc(C(CNC(=O)Cc2ccc(-c3ccccc3)cc2)N(C)C)cc1 (stereo not given)	-29	42*	5	-17	-2	-11
COc1ccc(C(c2nnnn2-c2ccc(OC)cc2)N2CCN(C/C=C/c3ccccc3)CC2)cc1 (stereo not given)	-26	74*	4	8	-14	-6
COc1ccc(OC)c(NC(=O)CCN2CC(C)OC(C)C2)c1 (stereo not given)	11	-13	1	2	3	-2
CCOC(=O)c1c(NC(=O)COc2cccc3c2CCN(CC)C3=O)sc2c1CCC2	6	7	2	4	22*	-3
CCn1cc(/C=N/NS(=O)(=O)c2ccc(C)cc2)c(C)n1	4	-8	8	9	2	-3
COc1ccc(NC(=O)COC(=O)c2c3c(nc4ccccc24)CCCC3)cc1Cl	-10	22*	6	18	-15	-4
CSCCC(NC(=O)c1cc(C)oc1C)C(=O)O (stereo not given)	11	-11	1	4	4	-1
Cc1nnc(NC(=O)CSc2ccc(-c3ccco3)nn2)s1	9	-20	0	0	-4	-5
Cc1nnc(NC(=O)c2c(-c3ccccc3)noc2C)s1	7	-5	0	7	-3	-4
CC1CCN(C(=O)CN(CCc2ccccc2)S(C)(=O)=O)CC1	9	-8	0	17	2	-6
COc1ccc(NC(=O)CCNC(=O)c2ccc([N+](=O)[O-])cc2)cc1S(=O)(=O)N1CCCCC1	15	-10	0	-14	22*	2
O=C(CC(NC(=O)OCc1ccccc1)C(=O)OCc1ccccc1)OCc1ccccc1 (stereo not given)	-3	5	8	28*	-8	-3
Cc1c(NC(=O)c2cccc(S(=O)(=O)N(C)c3ccccc3)c2)c(=O)n(-c2ccccc2)n1C	-20	38*	2	2	-3	-7
CCOC(=O)C1CCN(C(=O)c2cc(S(=O)(=O)N3CCCCC3)ccc2C)CC1	6	-4	2	-7	3	-1
O=C(CCl)Nc1ccccc1C(=O)c1ccccc1	4	-3	0	-6	20*	-6
CC(C)N(Cc1ccccc1)C(=O)/C=C/c1ccccc1[N+](=O)[O-]	2	-6	1	4	1	-10
CCN(CC)c1ccc(/C=C/c2ccc3ccc(OC)cc3[n+]2CC)cc1	-14	48*	22	36*	-15	3
Cc1oc2c(CN3CCCC3)c(O)ccc2c(=O)c1-c1ccc(Br)cc1	6	-12	0	70*	-34	-9
Cc1cc(N2CCN(C(c3ccccc3)c3ccccc3)CC2)n2ncnc2n1	-13	30*	8	13	-14	-1
CC(C)(C)NC(=O)Cn1nnnc1-c1nonc1N	5	-2	1	6	4	-1
O=C(Cc1ccc(Br)cc1)OCC(=O)c1ccc2c(c1)OCCO2	2	-5	4	-14	30*	-3
O=C(c1ccc(Br)o1)N1CCN(c2ccc3nnc(-c4ccc(F)cc4)n3n2)CC1	-15	9	2	-10	-1	-12
SMILES	M1 PAM	M1 antag	CHRM4 agonist	CHRM4 antagonist	M4 PAM	CHRM1 agonist
O=C(CNC(=O)c1ccc([N+](=O)[O-])cc1)N/N=C\c1ccc(OC(=O)c2ccccc2)cc1	-2	-6	0	-2	2	-4
COc1ccc(NC(=S)N2CCN(C(c3ccccc3)c3ccccc3)CC2)cc1OC	-25	38*	1	13	-17	-8
CCc1nc2c(OCCOc3ccccc3)cccn2c1N(C)C(=O)c1ccc(C)cc1	-32	44*	0	2	-3	-9
CC1CCCN(CCCNC(=O)C2CCC(CNS(=O)(=O)c3cccc4nsnc34)CC2)C1 (stereo not given)	-19	45*	0	8	-14	-5
Cc1c(NC(=O)c2ccc(S(=O)(=O)Nc3ccccc3F)cc2)c(=O)n(-c2ccccc2)n1C	-22	35*	2	19	-1	-6
CCOC(=O)c1c(NC(=O)CN2CCN(C)CC2)sc(C(=O)Nc2ccccc2)c1C	11	-4	2	3	0	-9
CC1=C(C)/C(=N\OS(=O)(=O)c2ccc(C)cc2)C=CC1=O	-10	31*	12	60*	-9	2
Oc1c(Cl)cc(Cl)cc1C=Nc1ccc2c(c1)OCCO2	2	-1	0	6	-6	-1
Fc1ccc(C[n+]2csc3ccccc32)cc1	1	-9	6	28*	-7	-1
Cc1ccc(-c2cc(-c3ccco3)c3c(N)c(C(=O)NN)oc3n2)cc1	-1	0	7	-1	-11	-4
CC(C)Sc1nc(SCC(=O)O)c2c3c(sc2n1)COC(C)(C)C3	6	-12	1	-11	13	-2
NC(=O)C(CCCCN1CCCCC1)(c1ccccc1)c1ccccc1	-30	83*	0	37*	-9	-8
CCCCCCCCCC[n+]1cccc(C(=O)N(CC)CC)c1	-25	42*	0	44*	-17	-9
O=C(C1CCC1)N1CCN(S(=O)(=O)c2ccccc2)CC1	17	-3	2	-20	7	7
O=[N+]([O-])c1ccc(CS(=O)Cc2ccccc2)cc1 (stereo not given)	5	-14	1	1	3	-6
Cc1ccc(N2C(=O)C3CCC(c4ccccc4)CC3C2=O)cc1 (stereo not given)	-1	-6	6	-9	4	-1
O=C(C(=O)N(Cc1ccccc1)Cc1ccccc1)c1c(-c2ccccc2)[nH]c2ccccc12	-16	32	19	31*	-12	1
Cc1ccc(NC(=O)Cn2nnc(C(=O)NCc3cccs3)c2N)cc1Cl	7	-10	2	-8	8	-1
C#Cc1ccc(CN2CCC(Oc3ccc(C(=O)NCc4ccccn4)cc3)CC2)cc1	-24	78*	4	20	-14	-6
